The source of these data is PMC5540273 (PLoS ONE, 2017).

Molecules are shown by their SMILES.
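Also: KINOMEscan kinase panel screen.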

In the first experiment the test system is WNK4. The note with it: concentration: 1 μM,replicates: in singlicate; n = 1.
For `CN1CCN(CCNc2nc3cc(Oc4ccc(NC(=O)Nc5cc(C(F)(F)F)ccc5F)cc4)ccc3[nH]2)CC1.Cl.Cl` [GW768504], the “%Inh” value is reported as 0%.
Regarding `CN(c1ccccc1CNc1nc(Nc2ccc3c(c2)CC(=O)N3)ncc1C(F)(F)F)S(C)(=O)=O`, the “%Inh” value stood at 0%.
In the case of `C[C@@H](Oc1cc(-n2cnc3ccc(-c4ccncc4)cc32)sc1C(N)=O)c1ccccc1Cl` [GSK483724], the “%Inh” value is reported as 51%.
Take `CC(=O)c1c(-c2ccncc2)[nH]c(-c2ccncc2)c1C` [GW493036]: the “%Inh” value is listed as 62%.
`N#Cc1cccc(C(=O)NC2CCN(c3ccnc(Nc4ccc(F)cc4)n3)C2)c1` (centres unmarked) [GSK1379708]: the “%Inh” value is listed as 76%.
The same measure, in the same setting: for `CS(=O)(=O)c1cccc(CNc2nc(Nc3ccc4c(c3)[C@@H]3C[C@@H]4CNC3=O)ncc2C(F)(F)F)c1` the value was 0%; for `CCN1CCN(CCCC(=O)Nc2n[nH]c3nc(-c4ccc(O)cc4)c(Br)cc23)CC1` [SB-731579], 0%; for `Cc1ccc(Nc2ccnc(Nc3ccc4c(c3)CS(=O)(=O)C4)n2)cc1O.Cl` [GW579362], 9%.
Same read-out and setting: for `C[C@@H](Oc1cc(-n2cnc3cc(-c4cnn(C)c4)ccc32)sc1C(N)=O)c1ccccc1Cl` [GSK580432] the value was 33%.
As to `O=C1NCCc2[nH]c(-c3ccncc3)cc21`, the “%Inh” value is reported as 22%.
With `c1ccc(Oc2ccc(Nc3ccnc4ccc(-c5ccccn5)cc34)cc2)cc1` [GW407034], the “%Inh” value came to 51%.
Turning to `NC(=O)Nc1sc(-c2ccc(F)cc2)cc1C(N)=O` [GW789449], the “%Inh” value is reported as 0%.
Regarding `COc1cccc(CNC(=O)NC2CCN(c3ccnc(Nc4cc(OC)c(OC)c(OC)c4)n3)C2)c1` (centres unmarked) [GSK1379765], the “%Inh” value turned out to be 43%.
On to `COC(=O)c1cccc(NC(=O)NC2CCN(c3ccnc(Nc4cc(OC)c(OC)c(OC)c4)n3)C2)c1` (centres unmarked) [GSK1379767], for which the “%Inh” value was determined as 39%.
On to `CC(=O)Nc1nc2cnc(Nc3cc(NC(=O)c4cccc(CC(C)(C)C#N)c4)ccc3C)nc2s1`, for which the “%Inh” value was determined as 26%.
For `C[C@@H]1CNc2c(sc3ccc4nc(-c5ccncc5)ccc4c23)C(=O)N1`, the “%Inh” value is 0%.
The same measure, in the same setting: as for `Cl.Nc1n[nH]c2cc(-c3ccccn3)ccc12` [GSK2189892], the figure is 0%; as for `COc1cc2c(Nc3ccc(NC(=O)c4ccccc4)cc3)ncnc2cc1OCCCN1CCOCC1` [GSK301329], 0%.
For the molecule `Cc1ccc2c(-c3ccnc(Nc4ccc(C(F)(F)F)cc4)n3)cnn2n1` [GW819776], the “%Inh” value stood at 0%.
With `CC(C)S(=O)(=O)N1CCN(Cc2ccc3c(c2)nc(NC(=O)c2ccsc2)n3C[C@H](O)c2ccccc2)CC1` [GW635815], the “%Inh” value came out at 0%.
For the molecule `NC(=O)c1ccc(-c2cc3ncnc(SCC(=O)O)c3s2)cc1`, the “%Inh” value is on record as 0%.
On to `CCn1c(-c2nonc2N)nc2cncc(Br)c21` [SB-738004], for which the “%Inh” value worked out at 39%.
Consider `O=C(NCC1CC1)c1ccc(-c2cc(C(=O)NC3CC3)ccc2F)cc1` [GW810445], for which the “%Inh” value came to 10%.
As for `COc1cc2ncn(-c3cc(OCC4CCCCC4)c(C(N)=O)s3)c2cc1OC` [GSK204559], the “%Inh” value amounted to 0%.
Turning to `COc1cccc(OC)c1C(=O)Nc1cccc(-c2nn3ccccc3c2-c2ccnc(Nc3cccc(F)c3)n2)c1` [GSK361065], the “%Inh” value was 0%.
As to `COC(=O)Nc1nc2cc(Oc3ccc(NC(=O)Nc4cc(C(F)(F)F)ccc4Cl)cc3)ccc2[nH]1.Cl` [GW697465], the “%Inh” value amounted to 48%.
Regarding `Cl.Cl.NC[C@H](CC1CCCCC1)NC(=O)c1ccc(-c2ccnc3[nH]ccc23)s1` [GSK1581428], the “%Inh” value is 7%.
`CN1CCN(CCCNc2nccc(-c3c(-c4ccc(F)cc4)nn4cc(C(N)=O)ccc34)n2)CC1` [GW622475]: the “%Inh” value turned out to be 14%.
The same measure, in the same setting: for `O=C(NOCC1CC1)c1cc(Br)c(F)c(F)c1Nc1ccc(I)cc1Cl` the value was 16%; for `CC(=O)Nc1ccc(-c2cc3ncnc(SCC(=O)O)c3s2)cc1`, 2%; for `OCCn1cc(-c2cnc3nnn(Cc4ccc5ncccc5c4)c3n2)cn1`, 0%.
In the case of `CCCC(=O)Nc1n[nH]c2ncccc12` [SB-601436], the “%Inh” value turned out to be 14%.
Regarding `CN(c1ccc2c(c1)nc(NCc1ccc(F)cc1)n2C)c1ccnc(Nc2ccc(CS(C)(=O)=O)cc2)n1.Cl` [GW813244], the “%Inh” value is 0%.
In the case of `Cl.c1ccc(Oc2ccc(Nc3ccnc4cc(-c5ccc(CN6CCNCC6)o5)ccc34)cc2)nc1` [GW567142], the “%Inh” value stood at 0%.
Turning to `Cc1ccc(C(=O)Nc2ccc(Oc3ccc4nc(NC(=O)C5CC5)cn4c3)c(F)c2)c(=O)n1-c1ccccc1`, the “%Inh” value was found to be 0%.
In the case of `CN(c1cccc(CNc2nc(Nc3ccc4c(c3)CC(=O)N4)ncc2C(F)(F)F)c1)S(C)(=O)=O`, the “%Inh” value turned out to be 0%.
Consider `CCn1c(-c2nonc2N)nc2cncc(CNC3CCNCC3)c21.Cl` [SB-747651], for which the “%Inh” value is listed as 21%.

Another experiment relates to T1, YANK1.
T1 construct: gene STK32A
The note with it: concentration: 1 μM,replicates: in singlicate; n = 1.
Regarding `CN1CCN(CCNc2nc3cc(Oc4ccc(NC(=O)Nc5cc(C(F)(F)F)ccc5F)cc4)ccc3[nH]2)CC1.Cl.Cl` [GW768504], the “%Inh” value came out at 0%.
Still for that read-out and setting: as for `CN(c1ccccc1CNc1nc(Nc2ccc3c(c2)CC(=O)N3)ncc1C(F)(F)F)S(C)(=O)=O`, the figure is 11%; as for `C[C@@H](Oc1cc(-n2cnc3ccc(-c4ccncc4)cc32)sc1C(N)=O)c1ccccc1Cl` [GSK483724], 18%; as for `CC(=O)c1c(-c2ccncc2)[nH]c(-c2ccncc2)c1C` [GW493036], 0%.
Same read-out and setting: for `N#Cc1cccc(C(=O)NC2CCN(c3ccnc(Nc4ccc(F)cc4)n3)C2)c1` (centres unmarked) [GSK1379708] the value was 2%; for `CS(=O)(=O)c1cccc(CNc2nc(Nc3ccc4c(c3)[C@@H]3C[C@@H]4CNC3=O)ncc2C(F)(F)F)c1`, 0%.
For the molecule `CCN1CCN(CCCC(=O)Nc2n[nH]c3nc(-c4ccc(O)cc4)c(Br)cc23)CC1` [SB-731579], the “%Inh” value worked out at 0%.
The same measure, in the same setting: as for `Cc1ccc(Nc2ccnc(Nc3ccc4c(c3)CS(=O)(=O)C4)n2)cc1O.Cl` [GW579362], the figure is 26%; as for `C[C@@H](Oc1cc(-n2cnc3cc(-c4cnn(C)c4)ccc32)sc1C(N)=O)c1ccccc1Cl` [GSK580432], 25%.
`O=C1NCCc2[nH]c(-c3ccncc3)cc21`: the “%Inh” value is on record as 0%.
On to `c1ccc(Oc2ccc(Nc3ccnc4ccc(-c5ccccn5)cc34)cc2)cc1` [GW407034], for which the “%Inh” value is recorded as 12%.
`NC(=O)Nc1sc(-c2ccc(F)cc2)cc1C(N)=O` [GW789449]: the “%Inh” value is 4%.
`COc1cccc(CNC(=O)NC2CCN(c3ccnc(Nc4cc(OC)c(OC)c(OC)c4)n3)C2)c1` (centres unmarked) [GSK1379765]: the “%Inh” value is on record as 0%.
On to `COC(=O)c1cccc(NC(=O)NC2CCN(c3ccnc(Nc4cc(OC)c(OC)c(OC)c4)n3)C2)c1` (centres unmarked) [GSK1379767], for which the “%Inh” value is recorded as 12%.
With `CC(=O)Nc1nc2cnc(Nc3cc(NC(=O)c4cccc(CC(C)(C)C#N)c4)ccc3C)nc2s1`, the “%Inh” value was found to be 1%.
Regarding `C[C@@H]1CNc2c(sc3ccc4nc(-c5ccncc5)ccc4c23)C(=O)N1`, the “%Inh” value came out at 21%.
On to `Cl.Nc1n[nH]c2cc(-c3ccccn3)ccc12` [GSK2189892], for which the “%Inh” value is given as 2%.
The same measure, in the same setting: for `COc1cc2c(Nc3ccc(NC(=O)c4ccccc4)cc3)ncnc2cc1OCCCN1CCOCC1` [GSK301329] the value was 14%; for `Cc1ccc2c(-c3ccnc(Nc4ccc(C(F)(F)F)cc4)n3)cnn2n1` [GW819776], 0%; for `CC(C)S(=O)(=O)N1CCN(Cc2ccc3c(c2)nc(NC(=O)c2ccsc2)n3C[C@H](O)c2ccccc2)CC1` [GW635815], 1%.
Take `NC(=O)c1ccc(-c2cc3ncnc(SCC(=O)O)c3s2)cc1`: the “%Inh” value came to 0%.
Take `CCn1c(-c2nonc2N)nc2cncc(Br)c21` [SB-738004]: the “%Inh” value amounted to 0%.
Same read-out and setting: for `O=C(NCC1CC1)c1ccc(-c2cc(C(=O)NC3CC3)ccc2F)cc1` [GW810445] the value was 0%; for `COc1cc2ncn(-c3cc(OCC4CCCCC4)c(C(N)=O)s3)c2cc1OC` [GSK204559], 0%.
The same measure, in the same setting: for `COc1cccc(OC)c1C(=O)Nc1cccc(-c2nn3ccccc3c2-c2ccnc(Nc3cccc(F)c3)n2)c1` [GSK361065] the value was 0%; for `COC(=O)Nc1nc2cc(Oc3ccc(NC(=O)Nc4cc(C(F)(F)F)ccc4Cl)cc3)ccc2[nH]1.Cl` [GW697465], 0%; for `Cl.Cl.NC[C@H](CC1CCCCC1)NC(=O)c1ccc(-c2ccnc3[nH]ccc23)s1` [GSK1581428], 68%.
Still for that read-out and setting: for `CN1CCN(CCCNc2nccc(-c3c(-c4ccc(F)cc4)nn4cc(C(N)=O)ccc34)n2)CC1` [GW622475] the value was 20%; for `O=C(NOCC1CC1)c1cc(Br)c(F)c(F)c1Nc1ccc(I)cc1Cl`, 0%.
Turning to `CC(=O)Nc1ccc(-c2cc3ncnc(SCC(=O)O)c3s2)cc1`, the “%Inh” value worked out at 0%.
On to `OCCn1cc(-c2cnc3nnn(Cc4ccc5ncccc5c4)c3n2)cn1`, for which the “%Inh” value came to 3%.
The same measure, in the same setting: for `CCCC(=O)Nc1n[nH]c2ncccc12` [SB-601436] the value was 0%; for `CN(c1ccc2c(c1)nc(NCc1ccc(F)cc1)n2C)c1ccnc(Nc2ccc(CS(C)(=O)=O)cc2)n1.Cl` [GW813244], 0%; for `Cl.c1ccc(Oc2ccc(Nc3ccnc4cc(-c5ccc(CN6CCNCC6)o5)ccc34)cc2)nc1` [GW567142], 0%.
Consider `Cc1ccc(C(=O)Nc2ccc(Oc3ccc4nc(NC(=O)C5CC5)cn4c3)c(F)c2)c(=O)n1-c1ccccc1`, for which the “%Inh” value turned out to be 0%.
On the same count and under the same terms, as for `CN(c1cccc(CNc2nc(Nc3ccc4c(c3)CC(=O)N4)ncc2C(F)(F)F)c1)S(C)(=O)=O`, the figure is 0%.
As to `CCn1c(-c2nonc2N)nc2cncc(CNC3CCNCC3)c21.Cl` [SB-747651], the “%Inh” value is given as 3%.
